Assay outcomes as filed in PubChem BioAssay.
The list is not random: actives were taken first. Their share in the collection is about 21%.
IL1B secr inh – blocks inflammasome-driven IL-1 beta release | activity change, % at 57.5 µM | 360,000 compounds, 4.7% hits | THP-1 LPS/ATP IL-1B secretion, AlphaLISA, 16 h; stronger effect = lower value; in the data active = activity change below about -50%; inconclusive = mostly about -30% to -49%
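THP-1 cells pretreated 1 hr with compounds (up to 57.5 uM final), then stimulated with LPS (250 ng/mL final) plus ATP (1.25 mM final); secreted IL-1B measured by AlphaLISA after 16 hr, decreased signal indicating inhibition.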
TDP1 cell CPT – DT40-hTDP1 cell growth loss with CPT; chicken DT40 Tdp1-/-;hTDP1 cells + 20 nM CPT, ATP luminescence, 48 h; Potency, µM (doses to about 46.2 µM), for inactives: at the top dose activity change, negative = growth inhibition, usual class: inhibitors; 420,000 compounds, 12% hits; AID 686979; note: potency is the fitted concentration of half-maximal effect; nearly all actives have a fitted effect of over 55% in size
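Cell growth measured by CellTiter-Glo luminescence after a minimum 48 h, 37 C compound exposure with 20 nM CPT in Tdp1-knockout DT40 cells stably expressing hTDP1, seeded 400/well; qHTS titration format.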
DT40 TDP1 no CPT – qHTS for Inhibitors of human tyrosyl-DNA phosphodiesterase 1 (TDP1): qHTS in cells in absence of CPT; 420,000 compounds, 15% hits; DT40 Tdp1-/- hTDP1 cells, no CPT, ATP luminescence, 48 h; AID 686978, 2013; Potency, µM (series often up to 46.2 µM), inactives show at the highest dose activity change, negative = growth inhibition, usual class: inhibitors; note: potency is the fitted concentration of half-maximal effect; nearly all actives have a fitted effect of over 55% in size
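A cellular qHTS used chicken DT40 cells lacking endogenous Tdp1 but carrying stably transfected human TDP1. Compounds were applied without camptothecin, and cell growth kinetics were judged by ATP-dependent luminescence after ≥48 hr.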
ELG1 DNA repair – blocks ELG1-dependent DNA repair in HEK293T cells | HEK293T ELG1-luciferase reporter, luminescence, 16 h; DNA damage induced by 5-fluorouridine | Potency, µM (top dose mostly 46.1 µM), for inactives: at the highest dose activity change, negative = inhibition, actives largely listed as inhibitors | 330,000 compounds, 2.3% hits; note: potency is the fitted concentration of half-maximal effect; nearly all actives have a fitted effect of over 55% in size
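In this reporter screen, reduction of luminescence relative to DMSO vehicle indicated activity. Compounds and 5-fluorouridine were added together to 2,000 cells per well, incubated for 16 hr at 37 °C, then developed with ONE-Glo.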
VP16 counter – inhibits Gal4-VP16 luciferase reporter, ROR gamma counter-screen; Drosophila S2 Gal4-VP16 UAS-luciferase, luminescence, 20 h; AID 2546; Potency, µM (top dose mostly 53.6 µM), inactives show at the highest dose activity, negative = inhibition, most hits filed as inhibitors; 310,000 compounds, 3.5% hits;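 note: Gal4-VP16 expression switched on by copper sulfate through the metallothionein promoter; potency is the fitted concentration of half-maximal effect; nearly all actives have a fitted effect of over 50% in size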
RORgamma inh – inhibitors of mouse ROR gamma transcriptional activity. P51450. Drosophila S2 Gal4-RORgamma UAS-luciferase reporter, 20 h. Potency, µM (top dose mostly 53.6 µM), inactives show at the top dose activity change, negative = inhibition, usual class: inhibitors. 310,000 compounds, 5.4% hits. AID 2551; note: potency is the fitted concentration of half-maximal effect; nearly all actives have a fitted effect of over 60% in size
Target sequence (P51450 whole entry, looked up, the tested form may be a part): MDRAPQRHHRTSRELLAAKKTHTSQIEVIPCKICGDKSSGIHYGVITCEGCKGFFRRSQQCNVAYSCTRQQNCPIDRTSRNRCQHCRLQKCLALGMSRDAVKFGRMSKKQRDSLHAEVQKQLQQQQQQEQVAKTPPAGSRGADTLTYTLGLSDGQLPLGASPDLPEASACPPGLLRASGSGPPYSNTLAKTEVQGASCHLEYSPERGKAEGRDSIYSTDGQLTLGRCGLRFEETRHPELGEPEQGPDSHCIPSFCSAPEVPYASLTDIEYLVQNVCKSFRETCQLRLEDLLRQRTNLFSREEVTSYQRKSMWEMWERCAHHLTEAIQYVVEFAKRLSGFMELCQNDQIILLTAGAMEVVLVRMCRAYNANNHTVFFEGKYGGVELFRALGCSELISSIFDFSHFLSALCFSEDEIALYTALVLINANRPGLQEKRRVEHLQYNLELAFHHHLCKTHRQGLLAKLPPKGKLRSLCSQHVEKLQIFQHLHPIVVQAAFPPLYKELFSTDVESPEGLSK
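ROR gamma transcriptional activity was tracked as Gal4-UAS luciferase output in stably transfected Drosophila Schneider cells, with compound added 1 hr before 700 uM copper sulfate induction and a 20 hr ambient-temperature incubation.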
* hit, by the source's call; ? = inconclusive; / = no result given. Unless noted, calls come from the whole dose curve; as a rule, active = well fitted curve in the direction sought with a large enough effect; inconclusive = small, poorly fitted or top-dose-only effect, or another doubt; inactive = no such curve, though single readings can be large; an effect the other way counts as inactive or inconclusive. % is set by controls: 0 for no effect and ±100 for the full control effect.

SMILES	IL1B secr inh	TDP1 cell CPT	DT40 TDP1 no CPT	ELG1 DNA repair	VP16 counter	RORgamma inh
COCCC(=O)N1CCC(Oc2ccc(C(=O)NCCCC3CCCC3)cc2)CC1	9	21µM*	21µM*	3%	2%	33%
CCOc1ccc(-c2cccc(NS(=O)(=O)c3ccc([N+](=O)[O-])cc3)c2)nn1	9	?	-6%	3%	/	/
CC(NC(=O)/C(C#N)=C/c1ccco1)c1ccccc1 (stereo not drawn)	-21	5%	-22%	0%	?	-9%
CCOC(=O)Cn1c2c(c(=N)c3c1CCC3)CCC2	14	-8%	-7%	?	-4%	31%
O=C(CN1CCOCC1)Nc1nc2ccc([N+](=O)[O-])cc2s1	27	-21%	-13%	18%	-1%	23%
CCOC(=O)c1c(Oc2ccc(OC)cc2)nnc(-c2ccccc2)c1-c1ccccc1	/	16µM*	?	/	/	/
CC(C)(C)OC(=O)NCCCC[C@H](NC(=O)c1nc[nH]c1C(=O)NC(c1ccccc1)c1ccccc1)C(=O)OC(C)(C)C	-7	15µM*	?	-8%	?	10µM*
COc1cc2oc(=O)cc(-c3ccc(-c4ccc(OC(F)(F)F)cc4)cc3)c2c(OC)c1OC	63	16µM*	12µM*	16%	3%	0%
Cc1ccc(NC(=O)N2CCC(CN3CCCCC3)CC2)c(Cl)c1	/	-1%	-24%	/	/	/
CC(=O)c1csc(-c2cccc(-c3nc4ccc(Cl)cn4c3NC3CCCCC3)c2)c1	-22	21µM*	?	?	/	/
COc1ccc(N2C(=O)C(CC(=O)Nc3ccccc3)N(CCC3=CCCCC3)C2=O)cc1 (stereo not drawn)	/	21µM*	18µM*	/	/	/
CCN(CC)S(=O)(=O)c1ccc(Cl)c(NC(=O)c2ccccc2C)c1	-1	?	23µM*	27%	-3%	-2%
COC(=O)c1c(-c2ccc(Cl)cc2)noc1N1CCN(c2ccc(F)cc2)CC1	/	21µM*	21µM*	/	/	/
C#C[C@]1(O)CC[C@H]2[C@@H]3CCc4cc(OC)ccc4[C@H]3CC[C@@]21C	8	0.24µM*	21µM*	1%	2%	?
CCNS(=O)(=O)c1ccc2c3c(cccc13)C(=O)N2	0	-15%	-23%	6%	-5%	-14%
COc1ccc(NC(=S)N/N=C2/CCCc3c(C)cc(C)cc32)cc1	22	1%	-27%	2%	?	2.8µM*
COc1cccc(NC(=O)Cc2c(O)c3ccccc3[nH]c2=O)c1	22	4%	-22%	2%	-1%	10%
c1ccc2[nH]c(CSc3nc4ccccc4o3)nc2c1	-12	?	?	?	?	2µM*
CN(CC(=O)Nc1c(Cl)cccc1Cl)C(=O)c1cccc(-n2cccc2)c1	-25	16µM*	-17%	-2%	/	/
CCc1n[n+](CC(=O)c2ccccc2)c(N)s1	15	-1%	-22%	?	2.2µM*	2.8µM*
Cn1c(SCC(=O)N2CCOCC2)nc2sc3c(c2c1=O)CCCC3	-4	9.2µM*	23µM*	-10%	3%	-12%
CCc1c(C)sc(NC(=O)c2cc(-c3ccc(OC)cc3)on2)c1C#N	/	0%	-3%	/	/	/
COc1ccc(CCN2CCC[C@H](CN3CCc4cc(OC)c(OC)cc4CC3=O)C2)cc1OC	/	/	/	/	5%	17%
CS(=O)(=O)N1CCC(N2CCN(Cc3ccccc3)C(=O)C2=O)CC1	/	5%	-14%	/	/	/
CCOC(N)=O	/	-12%	5%	/	1%	2%
SMILES	IL1B secr inh	TDP1 cell CPT	DT40 TDP1 no CPT	ELG1 DNA repair	VP16 counter	RORgamma inh
Cc1ccc(C(=O)COC(=O)CCc2ccc(S(=O)(=O)N3CCCCC3)cc2)cc1	23	-13%	-22%	10%	-6%	3%
C[C@H](CO)N1C[C@H](C)[C@@H](CN(C)C(=O)Nc2ccc(C(F)(F)F)cc2)Oc2c(NC(=O)Nc3ccc(C(F)(F)F)cc3)cccc2C1=O	-7	9.2µM*	7.3µM*	16µM*	/	/
O=C(N/N=C/c1cc(O)ccc1[N+](=O)[O-])c1ccc2c(c1)OCCO2	41	?	?	?	8.9µM*	10µM*
CCN(CC)S(=O)(=O)c1cccc(NC(=O)c2cc(-c3cccs3)nn2-c2ccccc2)c1	7	21µM*	15µM*	-21%	-6%	39%
CCCC(C)NC(=O)CSc1nc2ccc(C)cc2[nH]1 (stereo not drawn)	-6	-16%	-20%	-15%	2%	-10%
Cc1ccc(CNC(=O)CCc2c(C)nc3c(-c4ccc(F)cc4)c(C)nn3c2C)cc1	/	-14%	-4%	/	/	/
CCCNC(=O)C1CC(=O)N(c2ccc(OCc3ccc(F)cc3)cc2)C1 (stereo not drawn)	3	-24%	-26%	?	-3%	-2%
Cc1ccc(C(=O)COC(=O)COc2ccccc2[N+](=O)[O-])s1	11	-6%	-7%	7%	/	/
Cc1ccc(S(=O)(=O)N2CCCCC2)cc1NC(=O)C1CCN(C(=O)OC(C)(C)C)CC1	22	?	16µM*	/	/	/
Cc1cccn2c(=O)c(C(=O)NCCCN3CCCCC3C)c(O)nc12 (stereo not drawn)	-19	6%	9%	-4%	-7%	-19%
CCN(CC)CCCNC(=O)C1CCN(S(C)(=O)=O)CC1	/	2%	-17%	/	/	/
Cc1ccc(CN(Cc2ccccc2)C(=S)Nc2ccccc2C)o1	-19	?	?	9%	?	7.1µM*
Cc1ccc2nc(C(F)(F)F)c(C#N)c(N)c2c1	-101*	21µM*	16µM*	?	-12%	12%
CCC(Sc1ccc(C(=O)O)cc1)C(=O)O (stereo not drawn)	25	-7%	1%	6%	0%	-13%
OCC1(Cc2ccccc2)CCN(CCCC2CCCC2)CC1	-11	?	?	5%	-11%	-2%
Cc1cc(=O)[nH]c(NN=C2CCCCC2C)n1 (stereo not drawn)	-1	?	18µM*	/	/	/
